# ± gives the standard deviation of the averaged measurements.
# Columns and labels:
# Assay in all cases: promoter activity interaction Z-score (Lux/OD deviation from empty-vector control); higher = stronger promoter induction by the compound
# [1] = test system: E. coli BW25113 tolCp lux reporter
# How it was run: (§1)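 Reporter strains of E. coli BW25113 grew at 37°C in 40 µl LB Lennox in 384-well plates. Readings of OD600 and luminescence were taken every 30 min over 12 h, integrated over 0–8 h (wild type) or 1–9 h (deletion strains), and wells below 10% of the median growth value were excluded. Scores are Z-transformed residuals of growth-normalised luminescence from a fit against a control.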
# [2] = test system: E. coli BW25113 acrABp lux reporter
# How it was run: as §1
# [3] = test system: E. coli BW25113 micFp lux reporter
# How it was run: as §1
# [4] = test system: E. coli BW25113 ompFp lux reporter
# How it was run: as §1
# [5] = test system: E. coli BW25113 robp lux reporter
# How it was run: as §1
# [6] = test system: E. coli BW25113 soxSp lux reporter
# How it was run: as §1
# [7] = 0.29 µg/ml, genetic background: wild type
# [8] = 0.29 µg/ml, genetic background: ΔmarA
# [9] = 0.29 µg/ml, genetic background: Δrob
# [10] = 0.29 µg/ml, genetic background: ΔsoxS
# [11] = 0.58 µg/ml, genetic background: wild type
# [12] = 0.58 µg/ml, genetic background: ΔmarA
# [13] = 0.58 µg/ml, genetic background: Δrob
# [14] = 0.58 µg/ml, genetic background: ΔsoxS
# [15] = 1.2 µg/ml, genetic background: wild type
# [16] = 1.2 µg/ml, genetic background: ΔmarA
# [17] = 1.2 µg/ml, genetic background: Δrob
# [18] = 1.2 µg/ml, genetic background: ΔsoxS
# [19] = 2.3 µg/ml, genetic background: wild type
# [20] = 2.3 µg/ml, genetic background: ΔmarA
# [21] = 2.3 µg/ml, genetic background: Δrob
# [22] = 2.3 µg/ml, genetic background: ΔsoxS
smiles,measurement,setting,value
O=C(O)c1ccccc1O [Salicylate],promoter activity interaction Z-score,"[1]; 69.1 µg/ml, genetic background: Δrob",0.839 ± 0.021
same,promoter activity interaction Z-score,"[1]; 69.1 µg/ml, genetic background: ΔsoxS",0.668 ± 1.5
same,promoter activity interaction Z-score,"[1]; 138.1 µg/ml, genetic background: wild type",2.05 ± 1
same,promoter activity interaction Z-score,"[1]; 138.1 µg/ml, genetic background: ΔmarA",-0.89 ± 0.018
same,promoter activity interaction Z-score,"[1]; 138.1 µg/ml, genetic background: Δrob",1.38 ± 2
same,promoter activity interaction Z-score,"[1]; 138.1 µg/ml, genetic background: ΔsoxS",0.806 ± 0.32
COc1cccc2c1C(=O)c1c(O)c3c(c(O)c1C2=O)C[C@@](O)(C(=O)CO)C[C@@H]3O[C@H]1C[C@H](N)[C@H](O)[C@H](C)O1 [Doxorubicin],promoter activity interaction Z-score,[2]; [7],0.264 ± 0.31
same,promoter activity interaction Z-score,[2]; [8],-0.773 ± 0.32
same,promoter activity interaction Z-score,[2]; [9],-0.101 ± 0.29
same,promoter activity interaction Z-score,[2]; [10],-0.227 ± 0.054
same,promoter activity interaction Z-score,[2]; [11],-0.00519 ± 0.22
same,promoter activity interaction Z-score,[2]; [12],-0.484 ± 0.49
same,promoter activity interaction Z-score,[2]; [13],0.115 ± 0.14
same,promoter activity interaction Z-score,[2]; [14],0.371 ± 0.49
same,promoter activity interaction Z-score,[2]; [15],0.261 ± 0.022
same,promoter activity interaction Z-score,[2]; [16],-0.464 ± 0.4
same,promoter activity interaction Z-score,[2]; [17],-0.135 ± 0.15
same,promoter activity interaction Z-score,[2]; [18],0.0497 ± 0.23
same,promoter activity interaction Z-score,[2]; [19],0.546 ± 0.062
same,promoter activity interaction Z-score,[2]; [20],-0.437 ± 0.036
same,promoter activity interaction Z-score,[2]; [21],6.35e-05 ± 0.4
same,promoter activity interaction Z-score,[2]; [22],0.827 ± 0.68
same,promoter activity interaction Z-score,[3]; [7],0.258 ± 0.51
same,promoter activity interaction Z-score,[3]; [8],0.00982 ± 0.04
same,promoter activity interaction Z-score,[3]; [9],-0.233 ± 0.1
same,promoter activity interaction Z-score,[3]; [10],-0.236 ± 0.048
same,promoter activity interaction Z-score,[3]; [11],-0.041 ± 0.36
same,promoter activity interaction Z-score,[3]; [12],0.043 ± 0.035
same,promoter activity interaction Z-score,[3]; [13],-0.0843 ± 0.009
same,promoter activity interaction Z-score,[3]; [14],0.253 ± 0.04
same,promoter activity interaction Z-score,[3]; [15],-0.0305 ± 0.051
same,promoter activity interaction Z-score,[3]; [16],-0.0475 ± 0.075
same,promoter activity interaction Z-score,[3]; [17],-0.046 ± 0.01
same,promoter activity interaction Z-score,[3]; [18],-0.0734 ± 0.14
same,promoter activity interaction Z-score,[3]; [19],-0.114 ± 0.2
same,promoter activity interaction Z-score,[3]; [20],-0.105 ± 0.05
same,promoter activity interaction Z-score,[3]; [21],-0.179 ± 0.24
same,promoter activity interaction Z-score,[3]; [22],0.5393 ± 0.002
same,promoter activity interaction Z-score,[4]; [7],0.731 ± 0.14
same,promoter activity interaction Z-score,[4]; [8],0.137 ± 0.52
same,promoter activity interaction Z-score,[4]; [9],0.0129 ± 0.29
same,promoter activity interaction Z-score,[4]; [10],0.416 ± 0.18
same,promoter activity interaction Z-score,[4]; [11],0.4996 ± 0.0037
same,promoter activity interaction Z-score,[4]; [12],0.465 ± 0.3
same,promoter activity interaction Z-score,[4]; [13],0.853 ± 0.58
same,promoter activity interaction Z-score,[4]; [14],0.476 ± 0.015
same,promoter activity interaction Z-score,[4]; [15],0.149 ± 0.086
same,promoter activity interaction Z-score,[4]; [16],0.206 ± 0.067
same,promoter activity interaction Z-score,[4]; [17],0.0157 ± 0.25
same,promoter activity interaction Z-score,[4]; [18],0.0237 ± 0.37
same,promoter activity interaction Z-score,[4]; [19],0.745 ± 0.73
same,promoter activity interaction Z-score,[4]; [20],0.961 ± 0.018
same,promoter activity interaction Z-score,[4]; [21],0.674 ± 0.97
same,promoter activity interaction Z-score,[4]; [22],1.34 ± 0.69
same,promoter activity interaction Z-score,[5]; [7],1.18 ± 0.82
same,promoter activity interaction Z-score,[5]; [8],-0.24 ± 0.58
same,promoter activity interaction Z-score,[5]; [9],0.206 ± 0.23
same,promoter activity interaction Z-score,[5]; [10],0.239 ± 0.22
same,promoter activity interaction Z-score,[5]; [11],0.596 ± 0.27
same,promoter activity interaction Z-score,[5]; [12],0.16 ± 0.16
same,promoter activity interaction Z-score,[5]; [13],0.385 ± 0.43
same,promoter activity interaction Z-score,[5]; [14],0.541 ± 0.27
same,promoter activity interaction Z-score,[5]; [15],0.714 ± 0.13
same,promoter activity interaction Z-score,[5]; [16],-0.447 ± 0.99
same,promoter activity interaction Z-score,[5]; [17],0.329 ± 0.74
same,promoter activity interaction Z-score,[5]; [18],0.0896 ± 0.043
same,promoter activity interaction Z-score,[5]; [19],0.943 ± 0.18
same,promoter activity interaction Z-score,[5]; [20],0.445 ± 0.36
same,promoter activity interaction Z-score,[5]; [21],-0.208 ± 0.44
same,promoter activity interaction Z-score,[5]; [22],0.518 ± 0.087
same,promoter activity interaction Z-score,[6]; [7],0.269 ± 0.063
same,promoter activity interaction Z-score,[6]; [8],0.0336 ± 0.05
same,promoter activity interaction Z-score,[6]; [9],-0.322 ± 0.09
same,promoter activity interaction Z-score,[6]; [10],0.15 ± 0.14
same,promoter activity interaction Z-score,[6]; [11],0.223 ± 0.25
same,promoter activity interaction Z-score,[6]; [12],0.0456 ± 0.13
same,promoter activity interaction Z-score,[6]; [13],0.138 ± 0.19
same,promoter activity interaction Z-score,[6]; [14],0.329 ± 0.29
same,promoter activity interaction Z-score,[6]; [15],0.245 ± 0.26
same,promoter activity interaction Z-score,[6]; [16],-0.00668 ± 0.18
same,promoter activity interaction Z-score,[6]; [17],-0.0803 ± 0.088
same,promoter activity interaction Z-score,[6]; [18],-0.0415 ± 0.028
same,promoter activity interaction Z-score,[6]; [19],0.426 ± 0.46
same,promoter activity interaction Z-score,[6]; [20],0.0221 ± 0.059
same,promoter activity interaction Z-score,[6]; [21],-0.22 ± 0.18
same,promoter activity interaction Z-score,[6]; [22],0.285 ± 0.86
same,promoter activity interaction Z-score,[1]; [7],0.409 ± 0.23
same,promoter activity interaction Z-score,[1]; [8],0.025 ± 0.4
same,promoter activity interaction Z-score,[1]; [9],-1.33 ± 0.07
same,promoter activity interaction Z-score,[1]; [10],-0.509 ± 0.71
same,promoter activity interaction Z-score,[1]; [11],0.591 ± 0.37
same,promoter activity interaction Z-score,[1]; [12],0.129 ± 0.57
same,promoter activity interaction Z-score,[1]; [13],-0.418 ± 0.28
same,promoter activity interaction Z-score,[1]; [14],0.558 ± 0.63
same,promoter activity interaction Z-score,[1]; [15],0.186 ± 1.3
same,promoter activity interaction Z-score,[1]; [16],-0.979 ± 0.47
same,promoter activity interaction Z-score,[1]; [17],-0.8316 ± 0.0065
same,promoter activity interaction Z-score,[1]; [18],-0.712 ± 0.47
same,promoter activity interaction Z-score,[1]; [19],-0.527 ± 0.035
same,promoter activity interaction Z-score,[1]; [20],-0.261 ± 0.0072
same,promoter activity interaction Z-score,[1]; [21],-1.42 ± 0.035
same,promoter activity interaction Z-score,[1]; [22],0.704 ± 0.5

# — the supplement of paper PMC12282887
